The text below walks through data of PubChem BioAssay (NCI).

Each structure is given as a SMILES string. About 83,000 compounds went through this panel and 20% of them were active in at least one assay; those are over-represented in the sample as a whole.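 Compound tested at a single concentration for 48 hours in 96-well plates; a percent growth value below 10 was scored as active.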 A number with no mark means an inactive call. Calls of active or inactive are those of the source.

Some test systems named below: SR leukemia; RPMI-8226 leukemia; OVCAR-8 ovarian; OVCAR-5 ovarian; OVCAR-4 ovarian; SK-OV-3 ovarian; IGROV1 ovarian; OVCAR-3 ovarian; HS 578T breast; NCI/ADR-RES ovarian.
What all share (experiment): NCI-60 one-dose screen, 48 h (100 = growth as untreated, 0 = no growth, -100 = all killed)
What all share (settings): 10 µM unless noted

For the molecule `COC(=O)c1sccc1-c1cc(O)c(C(=O)Nc2ccccc2)s1`, the growth was 92.8% in the assay with SR leukemia; 93.4% with RPMI-8226 leukemia; 101% in the assay with OVCAR-8 ovarian; 117% in the assay with OVCAR-5 ovarian; 89.7% in the assay with OVCAR-4 ovarian; 78.3% with SK-OV-3 ovarian. Also, the growth in the assay with IGROV1 ovarian is 95%; with OVCAR-3 ovarian, 96.2%; in the assay with HS 578T breast, 103%; in the assay on NCI/ADR-RES ovarian, 93.2%.
In the case of `O=C(Cn1nc(-c2cccc3ccccc23)ccc1=O)NCc1cccc(Cl)c1`, the growth with SR leukemia is 22.2% [50 µM]; with RPMI-8226 leukemia it was 23.7% [50 µM]; in the assay on OVCAR-8 ovarian it was 39.5% [50 µM]; with OVCAR-5 ovarian, 67.8% [50 µM]; with OVCAR-4 ovarian, 41.4% [50 µM]; in the assay with SK-OV-3 ovarian, 61.5% [50 µM]. The growth in the assay with IGROV1 ovarian was 47.2% [50 µM]; in the assay with OVCAR-3 ovarian, 38.6% [50 µM]; in the assay on HS 578T breast, 61.6% [50 µM]; in the assay on NCI/ADR-RES ovarian, 27.1% [50 µM].
Regarding `COC(=O)/C=C1/SC(=Nc2ccc(F)cc2)N(CCc2c[nH]c3ccc(O)cc23)C1=O`, the growth is -4.72% (active) in the assay with SR leukemia; 4.11% (active) in the assay with RPMI-8226 leukemia; 26.1% in the assay with OVCAR-8 ovarian; 76.3% in the assay with OVCAR-5 ovarian; 30.3% with OVCAR-4 ovarian; 80.8% with SK-OV-3 ovarian. The growth in the assay with IGROV1 ovarian was 24.6%; with OVCAR-3 ovarian it was 21.5%; in the assay with HS 578T breast it was 37.4%; with NCI/ADR-RES ovarian, 32.7%.
With `COc1ccc2c(O)c(/C=C3\N=Nc4ncccc43)oc2c1C[C@@H]1CCNC[C@H]1F`, the growth in the assay with SR leukemia was -22.1% (active); with RPMI-8226 leukemia, -4.16% (active); in the assay with OVCAR-8 ovarian it was -20.5% (active); with OVCAR-5 ovarian, 17%; in the assay on OVCAR-4 ovarian, -37.8% (active); in the assay on SK-OV-3 ovarian it was 15%. The growth was -2.07% (active) with IGROV1 ovarian, -17.9% (active) with OVCAR-3 ovarian, -1.31% (active) in the assay on HS 578T breast and 1.39% (active) in the assay on NCI/ADR-RES ovarian.
Consider `N=C(N)c1ccc(-c2ccc(-c3cc(Cl)cc(Cl)c3)s2)s1`, for which the growth in the assay on SR leukemia was -29.4% (active); with RPMI-8226 leukemia it was -26% (active); in the assay on OVCAR-8 ovarian, -34.6% (active); in the assay on OVCAR-5 ovarian, 3.07% (active); in the assay with OVCAR-4 ovarian, -58% (active); with SK-OV-3 ovarian, 88.7%. The growth is -26.7% (active) in the assay on IGROV1 ovarian, -76.2% (active) with OVCAR-3 ovarian, 87.6% with HS 578T breast and -21.4% (active) in the assay with NCI/ADR-RES ovarian.
On to `Nc1ncnc2c1N=C(c1ccc(F)cc1)CC(c1cccc(Nc3ccnc4cc(Cl)ccc34)c1)N2` (stereo not given), for which the growth was 0.875% (active) in the assay on SR leukemia; 25.9% in the assay with RPMI-8226 leukemia; 82.2% in the assay on OVCAR-8 ovarian; 107% with OVCAR-5 ovarian; 76.3% in the assay with OVCAR-4 ovarian; 98.9% with SK-OV-3 ovarian. For the same molecule, the growth in the assay on IGROV1 ovarian was 74.3%; with OVCAR-3 ovarian it was 88.9%; in the assay on HS 578T breast, 68.3%; with NCI/ADR-RES ovarian, 78.2%.
Consider `CCN(CC)CCOc1ccc2c(-c3ccccc3)c(-c3ccc(OC)cc3)c(=O)oc2c1`, for which the growth in the assay on SR leukemia is 21.9%; in the assay on RPMI-8226 leukemia, 48.8%; in the assay with OVCAR-8 ovarian, 72.6%; in the assay with OVCAR-5 ovarian, 91.6%; in the assay on OVCAR-4 ovarian, 73.7%; with SK-OV-3 ovarian, 84%. Further, the growth is 110% with IGROV1 ovarian, 94.3% in the assay on OVCAR-3 ovarian, 63.4% in the assay on HS 578T breast and 66.7% with NCI/ADR-RES ovarian.
For the molecule `COc1ccc(C2[C@@H](Cl)C(=O)N2c2cc(OC)c(OC)c(OC)c2)cc1Cl` (stereo not given in full), the growth with SR leukemia is 5.49% (active); in the assay on RPMI-8226 leukemia it was 9.34% (active); in the assay on OVCAR-8 ovarian, 9.75% (active); in the assay on OVCAR-5 ovarian, 64.4%; with OVCAR-4 ovarian, 56%; with SK-OV-3 ovarian, -0.0611% (active). The growth was 33.5% in the assay with IGROV1 ovarian, -2.62% (active) in the assay with OVCAR-3 ovarian, 31% in the assay on HS 578T breast and 18% in the assay on NCI/ADR-RES ovarian.
As to `Fc1ccc2[nH]cc(-c3nc(-c4c[nH]c5c(Cl)nccc45)cs3)c2c1`, the growth in the assay with SR leukemia was 13.3%; in the assay with RPMI-8226 leukemia, 48.5%; with OVCAR-8 ovarian, 52%; with OVCAR-5 ovarian, 99.1%; with OVCAR-4 ovarian, 65.3%; in the assay with SK-OV-3 ovarian it was 47.5%. The growth is 61.7% with IGROV1 ovarian, 70.9% in the assay on OVCAR-3 ovarian, 39% in the assay with HS 578T breast and 53.7% with NCI/ADR-RES ovarian.
